# Data reported in PubChem BioAssay (NCI).
# Compounds without any hit were thinned out: in the full panel of roughly 83,000, 20% have a hit.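 Percent growth is the endpoint: 0 to 100 indicates growth inhibition (40 means 60% inhibition), 0 means no net growth, and negative values indicate cell death.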 Calls of active or inactive are those of the source.
# Tested on: HL-60(TB) leukemia
# Experiment: NCI-60 one-dose screen, 48 h (100 = growth as untreated, 0 = no growth, -100 = all killed)
# Details: 10 µM unless noted
# Experimental: Growth inhibition of the HL-60(TB) human tumor cell line is measured as a screen for anti-cancer activity. Cells are grown in 96 well plates and exposed to the test compound for 48 hours. Compounds are tested at a single concentration, which is 10^-5 M for most compounds. The reported endpoint is percent growth (GI% or GIPRCNT), where numbers from 0 - 100% represent growth inhibition, and numbers from -100% - 0 represent cell death. For example, a value of 40 represents 60% growth inhibition. A value of 0 means no net growth occurred over the course of the experiment. A value of -40 indicates 40% of cells at the beginning of the experiment died by the end of the experiment. A value of -100 means all cells are dead at the end of the experiment.
# NCI-60 Human Tumor Cell Lines Screen was performed using the standard one-dose NCI protocol, which is described in more detail at https://dtp.cancer.gov/discovery_development/nci-60/default.htm.
# Compounds with GIPRCNT values below 10 were considered active. Activity score was based on GIPRCNT using the following formula: […]
# Score is 0 for GIPRCNT values of 100 or above, 50 for GIPRCNT values of 0, and 100 for GIPRCNT values of -100.
row,Compound,growth
1,CC1=C(C)C(=O)C(Nc2cccc(C)c2)=C(Br)C1=O,37% (inactive)
2,CC(O)c1cccc(/C(N)=N/C(N)=N/c2nc3ccccc3s2)c1 (stereo not given),84.5% (inactive)
3,CN1CCN(Cc2ccc(NC(=O)c3cncc(C#Cc4cnc5ccc(NCCO)nn45)c3)cc2C(F)(F)F)CC1,-12.1% (active)
4,O=C(CSc1nnc(-c2cccs2)n1-c1ccccc1)Nc1ccc(F)cc1,69.5% (inactive)
5,O=C(CN1C(=O)S/C(=C\c2ccccc2)C1=O)Nc1ccc(C(=O)/C=C/c2cc3ccccc3nc2Cl)cc1,80.2% (inactive)
6,O=C1[C@H]2Cc3c([nH]c4ccccc34)[C@H](c3ccc(Cl)cc3)N2C(=O)CN1C1CCN(CC2CCCCC2)CC1,47.2% (inactive)
7,CCN1CCN(Cc2cn(-c3ccc(S(N)(=O)=O)cc3)nn2)CC1,110% (inactive)
8,CCNCc1c(-c2cccc(OC(F)(F)F)c2)[nH]c2ccc(N3CCCC3)cc2c1=O,-8.31% (active)
9,N#Cc1cccc(NC(=O)c2cc(-c3ccc(F)cc3F)ccc2O)c1,-29.2% (active)
10,O=C(CSc1nc2ccccc2c(=O)n1-c1ccc(Cl)cc1)N/N=C/c1ccc(Oc2ccc(Cl)cc2)cc1,111% (inactive)
11,COc1ccc(-c2nc3cc(Cl)c(Cl)cc3n2CC(=O)N=Nc2c(O)[nH]c3ccc(OC)cc23)cc1,86.3% (inactive)
12,COc1cccc(COc2ccc(/C=C3/C(=O)Nc4cc(Cl)ccc43)cc2)c1,105% (inactive)
13,Brc1ccc2[nH]cc(-c3nn4cc(-c5nccs5)nc4s3)c2c1,59.1% (inactive)
14,O=S(=O)(Oc1ccc(-c2cn3ccoc3n2)cc1)C1CCCCC1,90.2% (inactive)
15,O=C(CSc1nc2ccccc2c(=O)n1-c1ccccc1)N/N=C/c1ccc(Oc2ccc(Cl)cc2)cc1,106% (inactive)
16,Cc1ccc(Nc2ncnc3c2c(C)nn3-c2ccc([N+](=O)[O-])cc2)cc1,96.7% (inactive)
17,CC(=O)c1cc(C(=O)c2ccc(Br)cc2)n2cc(C)cc(C)c12,83.3% (inactive)
18,O=C1/C(=C/c2ccc([N+](=O)[O-])cc2)SC(=Nc2ccccc2)N1Nc1ccccc1,25.8% (inactive)
19,CCOC(=O)C1=C(C)Nc2nc3ccccc3n2C1c1ccccc1 (stereo not given),85.6% (inactive)
20,O=C1c2c(c3c4cc(Br)ccc4[nH]c3c3ccc4ccccc4c23)C(=O)N1CCN1CCNCC1,62.3% (inactive)

row,Compound,growth
1,COc1cc(C2N=C(NNc3ccccc3)NC(C)=C2C(C)=O)ccc1O (stereo not given),92.3% (inactive)
2,Fc1ccc(-c2cn3c(-c4c[nH]c5ccc(Br)cc45)csc3n2)cc1,104% (inactive)
3,Oc1ccccc1-c1nnc(SCc2ccc(O)c3ncccc23)o1,26.3% (inactive)
4,COc1ccc(-c2nc(SCCC(C)C)nc(N/N=C\c3ccc(O)cc3)c2C#N)cc1,73.3% (inactive)
5,O=C(N/N=C/c1ccc[nH]1)c1[nH]c2ccc(Br)cc2c1-c1ccccc1,-39.1% (active)
6,Cc1cc2nc(C(Cl)Cl)nc(-c3cccs3)n2n1,-25.4% (active)
7,O=C1NC(=O)/C(=C/c2ccc(OCc3cc4ccccc4nc3Cl)cc2)S1,100% (inactive)
8,Cc1ccc(NC(=O)c2ccc(CN3CCN(C)CC3)cc2)cc1Oc1ccc(-c2[nH]nc3ncnc(N)c23)cc1,126% (inactive)
9,O=C1Nc2ccc(Cl)cc2/C1=C/c1ccc(OCc2ccc(F)cc2)cc1,94.6% (inactive)
10,CC(C)(C)CC(C)(C)n1nnnc1C(Nc1nccs1)c1cc2cccc3ccc4cccc1c4c32 (stereo not given),107% (inactive)
11,CC1=C2C(=C[C@@](C)(C=O)[C@@H]2O)C(=O)[C@](C)(O)C12CC2,-12% (active)
12,Cn1c(SCC(=O)Nc2ccc(-c3nc4ccc([N+](=O)[O-])cc4[nH]3)cc2)nc2ccccc2c1=O,91.1% (inactive)
13,CC1=C2C(=O)[C@](C)(CO)C=C2C(=O)[C@](C)(O)C12CC2,-21.6% (active)
14,CCCc1cc2cc(-n3nc(CC)c4c3CC(C)(C)CC4=O)cc(NC3CCC(O)CC3)c2c(=O)[nH]1 (stereo not given),-2.33% (active)
15,C/C(=C(/C)C1CC1CCN(C(=O)c1ccc([N+](=O)[O-])cc1)S(=O)(=O)c1ccc(C)cc1)C1CCCCC1 (stereo not given),96.5% (inactive)
16,CCN(CC)S(=O)(=O)c1ccc(-c2nc(C(Cl)Cl)nc3cc(-c4ccc(F)cc4)nn23)cc1,4.64% (active)
17,NC(N)=Nc1ccc(Nc2cccc(Oc3ccc(Cl)c(C(F)(F)F)c3)c2)cn1,-67.4% (active)
18,COc1ccc(CNS(=O)(=O)/N=C2\NC(=O)NC2=C(Cl)Cl)cc1,-11.1% (active)
19,O=[N+]([O-])c1ccc(NC(=S)NNC(=S)Nc2ccc(F)cc2)cc1,84.8% (inactive)
20,CCCCN1C(=O)/C(=c2\sc3n(c2=O)C2C(NN=3)N(CC)C(=O)N2CC)c2cc(Cl)ccc21 (stereo not given),51.7% (inactive)
